From PubChem
Pf Dd2 growth = blocks in vitro growth of P. falciparum Dd2. Potency, µM (series often up to 28.9 µM), actives largely listed as inhibitors. 120,000 compounds, 4.3% hits. P. falciparum Dd2 growth, SYBR Green, 72 h; active means well fitted inhibition curve with a large enough effect; further: nearly all actives have a fitted effect of over 65% in size
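Readout: SYBR Green fluorescence, 485 nm excitation, 535 nm emission, after ~16 h lysis at 37C. Before that, Dd2-infected red cells (2.5% hematocrit) grew 72 h with compound, 29 uM top final concentration.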
Each line names hits and unclear results; the compound was inactive in the other large screens. Shown is part of a subset that was picked to be rich in hits.

NC(Cc1ccccc1)C(=O)N1CCC2(CC1)CN(C(=O)c1ccc(Cl)cc1)CCO2 (stereo not drawn)	Pf Dd2 growth 0.63µM
COCCNC(=O)[C@H]1C[C@H](Oc2ccccc2)CN1Cc1cccc(F)c1	none
CNC(=O)[C@@H]1C[C@H](Oc2ccccc2)CN1S(=O)(=O)c1cccnc1	none
O=C(Nc1ccc2ncnc(N3CCCCC3)c2c1)c1ccsc1	none
O=C(Nc1cccnc1)N1CC2ON=C(C(=O)N3CCCC3)C2C1 (stereo not drawn)	none
O=C(c1ccncc1)N1CCCCCCn2c(nnc2-c2ccc(F)cc2)CC1	none
COC(=O)[C@@H]1Cc2c([nH]c3ccccc23)[C@H]2C[C@@H](NCCNC(C)=O)C[C@@H](c3ccccc3)N21	none
COCC(=O)NC[C@H]1C[C@@H]2CCN1C[C@@H]2CN1CCCC1	none
CCCN1C(=O)Cc2ccccc2C1C(=O)NCc1ccc2c(c1)OCO2 (stereo not drawn)	none
Cn1nccc1C(=O)N1CCC(N2CC(OCC3CC3)C23CCOCC3)CC1 (stereo not drawn)	none
Cc1ccc(C)c(S(=O)(=O)c2cn(Cc3ccccc3)c3cc(N4CCCC4)c(F)cc3c2=O)c1	Pf Dd2 growth 10µM
O=C(c1ccoc1)N1CCC(CCOc2ccc(F)cc2)C1 (stereo not drawn)	none
COc1cc(F)ccc1-c1cc(-c2ccc(=O)[nH]c2)c2cncn2c1	none
Cc1nc2c(c(-c3ccc(O)cc3)n1)CN(C(=O)c1ccc(Cl)nc1)CCC2	none
O=C(Cc1ccc(Cl)cc1)N1CCC2(CC1)N(c1ccccc1)C(=O)CS2(=O)=O	none
COc1ccc(CN2CC[C@H]3COC(=O)N3c3cc(C)ccc3C2)cc1	none
CC(=O)N1CCN(C(=O)C[C@@H]2C[C@@H](C(C)C)[C@H](CNC(=O)Nc3cccc(F)c3)C=C2C)CC1	none
COCCC(=O)N[C@H]1CC[C@]2(C)CC[C@@H]([C@H](C)C(=O)NCc3ccco3)[C@H](O)[C@H]2[C@@H]1C	none
COc1ccc(-n2nc(C(=O)NCCCOC(C)C)c3c4ccccc4n(C)c3c2=O)cc1	none
COc1cccc(CC(=O)Nc2ccc3c(c2)CN(Cc2ccccc2OC)C(=O)C(C)O3)c1 (stereo not drawn)	none
CC(=O)N1CCC(N2C[C@@H]3C[C@H]2C(=O)N(C)c2ccccc2O3)CC1	none
CCc1ccc2occ(CC(=O)N(Cc3ccc(N(C)C)cc3)C3CCS(=O)(=O)C3)c2c1 (stereo not drawn)	none
COc1ccc(CN2C[C@H]3CN(C4CCOCC4)C[C@@]3(C(=O)O)C2)cc1O	none
CCOc1ccc(CN2CCc3nc(N4CCN(c5ncccn5)CC4)ncc3C2)cc1OC	Pf Dd2 growth 7.9µM
CCCCNc1ccc(-c2nc(-c3ccco3)no2)cc1[N+](=O)[O-]	none
Cc1ccc(Cn2nc3n(c2=O)-c2cc(Cl)ccc2OC3)cc1	none
COc1ccc(NC(=O)N2[C@H]3CC[C@@H]2c2cncnc2C3)cc1OC	none
CCN(CC)CCCNc1oc(/C=C/c2ccc(OC)c(OC)c2)nc1C#N	Pf Dd2 growth 2.5µM
CCn1ccnc1CN1CCCC12CCN(c1ccc(C(F)(F)F)cn1)CC2	none
CC(C)N(C(=O)Cn1cc(S(=O)(=O)Cc2ccc(Cl)cc2)c2ccccc21)C(C)C	none
O=C(c1cc(C2CC2)[nH]n1)N1C[C@@H](CO)[C@H](c2ccccn2)C1	none
COc1ccccc1C(=O)CC1(O)C(=O)N(CC(N)=O)c2ccccc21 (stereo not drawn)	none
Cc1nc2cccnc2n1CC1CCCN(S(=O)(=O)c2ccc3c(c2)CCC3)C1 (stereo not drawn)	none
Cc1ccc(-n2ncc(C(=O)N3CCN(c4cccc(C)c4)C(C)C3)c2C2CCN(C(=O)OC(C)(C)C)CC2)cc1 (stereo not drawn)	Pf Dd2 growth 4.5µM
O=C(Nc1ccccc1)N1CCCC1c1nncn1C1CCCC1 (stereo not drawn)	none
Cc1noc(C)c1S(=O)(=O)N1C[C@@H](Oc2cccnc2)C[C@H]1C(=O)N1CCOCC1	none
CCCc1nnc(C[C@@H]2C[C@@H](C(C)C)[C@H](CN3CCN(C(C)=O)CC3)C=C2C)o1	Pf Dd2 growth 11µM
Cc1nn(-c2ccc(C(C)C)cc2)c(C)c1[C@@H]1C=C[C@@H](NC(=S)NC2CCCCC2)C1	none
COc1ccc(NC(=O)N2CCCC(Cc3noc(-c4cccnc4)n3)C2)cc1 (stereo not drawn)	none
COc1cccc(CN2CCCC(c3ccc(C(=O)O)cc3)C2)c1OC (stereo not drawn)	none
CC(C)NC(=O)c1nc(-c2ccc(Cl)cc2Cl)c2cnccn12	Pf Dd2 growth 3.5µM
CCN1C(=O)c2ccccc2S(=O)c2ccc(C(=O)N3CCN(c4ccc(F)cc4)CC3)cc21 (stereo not drawn)	Pf Dd2 growth 8.91µM
CCCc1cc(=O)oc2c3c(ccc12)OCN(Cc1ccc(OC)cc1)C3	Pf Dd2 growth 10µM
COc1cccc(CNCCSc2nnnn2C)c1OCc1ccc(Cl)cc1Cl	none
CC(C)CNC(=O)C1c2ccccc2C(=O)N(C2CCCC2)C12CCCC2 (stereo not drawn)	none
CCCNC(=O)O[C@@H]1CC[C@]2(C)[C@H](CC[C@@H](O)[C@H]2CC(=O)N2CCCCC2)[C@]1(C)CO	none
CCNC(=O)c1coc(COc2ccc3c(c2)C(c2cccc(F)c2)N(C(=O)C(C)C)CC3)n1 (stereo not drawn)	Pf Dd2 growth 0.71µM
C#C[C@H]1CN2CC[C@H]1C[C@@H]2CNC(=O)COC	none
O=C(NCc1ccccn1)c1nc(-c2cccnc2)c2ccccn12	none
CCOC(=O)N1CCN(C(=O)CN(c2ccccc2F)S(=O)(=O)c2ccc(C)cc2)CC1	none
CCOC(=O)N1CCN(Cc2nc3cc(NC(=O)c4ccccc4OC)ccc3n2C(C)C)CC1	none
CNc1oc(-c2ccc(COc3ccc(C)cc3)o2)nc1C#N	none
COc1ccc(OCC2(C)COc3ccc(C(=O)Nc4ccn(C)n4)cc3N2)cc1 (stereo not drawn)	none
COc1ccc(CN(C)Cc2ccncc2C)c(OCC(O)CN2CCCC2)c1 (stereo not drawn)	Pf Dd2 growth 2.8µM
Cc1cc2ncc(C(=O)N3CCC(N4CCCC4)CC3)cn2n1	none
CC(C)Cc1cc(C[C@@H]2C[C@H](NC3CCOCC3)C2(C)C)no1	none
CC(C(=O)NC1CC1)[C@@H]1CC[C@@]2(C)CC[C@H](NC(=O)C3CC3)[C@@H](C)[C@@H]2[C@H]1O (stereo partly drawn)	none
C=CCNC(=O)CCc1c(C)nn(-c2ccc(F)cc2)c1Oc1ccccc1	Pf Dd2 growth 7.94µM
COc1cc(Cl)ccc1C(=O)N1CCN(c2cc(C(F)(F)F)ncn2)CC1	none
O=C1NCCC[C@@H]1NC(=O)[C@H]1CN(C(=O)c2ccccc2)CCN1S(=O)(=O)c1ccc(F)cc1	none
O=C(NCCc1ccncc1)C1CN(C(=O)c2ccc(Cl)s2)CC12CCOCC2 (stereo not drawn)	none
O=C(NCc1ccccc1)NCC1CCOCC1	none
Cc1ccccc1OC1(C(=O)O)CCN(c2ncccc2C(N)=O)CC1	none
COc1c(Cl)cc(Cl)cc1/C=C(\C#N)c1nc2ccccc2[nH]1	Pf Dd2 growth 5.6µM
COc1ccc(-c2nc(C)nc3c2CCN(C(=O)c2ccc(C(F)(F)F)cc2)CC3)cc1	none
CCn1nccc1C(=O)N1CCCC(c2noc(COC)n2)C1 (stereo not drawn)	none
COCCN1C(=O)c2cccn2CC1CNC(=O)c1ccc2ncccc2c1 (stereo not drawn)	none
